Compounds with a hit are over-represented: about 0.51% of the library has one in this group of screens.
phage Ecoli inh: E. coli growth loss with phage present; inhibition, % at 11.9 µM; growth absorbance; hit rate 0.26% among 360,000; in the data active = inhibition above about 11%
AddAB inh: less growth of phage-infected E. coli with AddAB; inhibition, % at 11.9 µM; AID 435030; E. coli expressing H. pylori AddAB, absorbance growth; hit rate 0.29% among 330,000; in the data active = inhibition above about 12%;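 also: 0% = vehicle wells of infected cells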
E coli growth-1: E. coli growth inhibition. Escherichia coli growth, OD600, 23 h; active compounds read low. OD600 absorbance (test concentration not listed). hit rate 0.21% among 330,000. AID 1053175;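 active = OD600 absorbance below the run mean of sample wells minus 3.6 SD, in any replicate, cut at about 0.56 in these data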
Tat transport: blocks Tat-dependent protein export in E. coli. E. coli MC4100 TorA-mCherry Tat export, fluorescence. hit rate 0.036% among 340,000. AID 488895. inhibition, % at 10 µM;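 active = mean replicate inhibition at least 50% and at least half of replicates individually reaching 50%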;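 also: exported cargo escapes ClpAP degradation while cytoplasmic cargo is degraded and loses fluorescence; 0% = median of neutral control wells and 100% = median of NaSCN control wells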
E coli growth-2: reduces bacterial viability in AddAB counter-screen; inhibition, % at 11.9 µM; E. coli V3065 growth, OD600 absorbance, 18 h; hit rate 0.27% among 330,000;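 active = inhibition above the campaign's mean inhibition across all tested compounds plus 3 SD, cut at about 9.9% in these data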;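 also: uninfected addAB+ strain grown without phage in ampicillin broth; 0% = DMSO wells and 100% = ciprofloxacin 0.95 µg/ml wells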
AddAB conf: confirmation screen: growth loss of phage-infected E. coli expressing H. pylori AddAB; shares compounds with AddAB inh; E. coli V3065 expressing H. pylori AddAB, T4 phage, OD; T4 phage with gene 2 nonsense mutations; inhibition, % at 11.9 µM; hit rate 64% among 880; AID 488942;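 active = mean inhibition above a set limit taken from the earlier primary screen, cut at about 13% in these data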;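 also: higher means less bacterial growth since AddAB block lets phage replicate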
RecBCD counter: AddAB counter-screen: growth loss of RecBCD+ E. coli infected with mutant T4 phage; shares compounds with AddAB inh; E. coli V66 + mutant T4 phage, OD growth; inhibition, % at 11.9 µM; hit rate 73% among 880;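 active = mean inhibition above the mean of solvent-only control wells plus 3 SD, cut at about 4% in these data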;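 also: optical density read after an 18 h incubation at 37 °C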
bact viab count: counter-screen for AddAB inhibitors: inhibitors of bacterial viability | shares compounds with AddAB inh | absorbance (AddAB counterscreen) | inhibition, % at 11.9 µM | hit rate 35% among 880 | AID 488956; in the data active = inhibition above about 25%
RecBCD conf: growth loss of phage-infected V66 E. coli, RecBCD confirmation screen. shares compounds with phage Ecoli inh. E. coli V66 + T4 2- phage, growth OD. inhibition, % at 11.9 µM. hit rate 45% among 890;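 active = mean inhibition over triplicates exceeding the hit threshold derived in the original primary screen, cut at about 11% in these data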
Ecoli viability: counter-screen for RecBCD inhibitors: inhibitors of bacterial viability; shares compounds with phage Ecoli inh; E. coli viability, absorbance (OD) growth; inhibition, % at 11.9 µM; hit rate 29% among 890; AID 651983; in the data active = inhibition above about 20%;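 also: E. coli strain V66 grown with compound alone and no phage infection; 0% = bacteria with DMSO vehicle only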
AddAB phage OD: growth loss of phage-infected AddAB E. coli, RecBCD counter-screen. shares compounds with phage Ecoli inh. E. coli expressing H. pylori AddAB + T4 phage, OD growth; gene 2 mutant T4, recBCD-deleted host. inhibition, % at 11.9 µM. AID 651984. hit rate 45% among 890;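 active = mean inhibition above the solvent-only control wells' mean plus 3 SD, cut at about 22% in these data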;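 also: higher means less bacterial growth from phage killing when AddAB is blocked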
* marks the source's active call; other numbers are inactive results.

Results for O=C(Nc1ccc(Cl)c(C(F)(F)F)c1)C1CC=CC2CCN(C3CCCCC3)C(=O)C21 (configuration not stated) ?
E coli growth-1: 0.73

Results for Cc1cc(C)c(NC(=O)c2cn3c4c(c(N5CCN(C)CC5)c(F)cc4c2=O)OCC3C)c(C)c1 (configuration not stated) ?
phage Ecoli inh: 97*; AddAB inh: 97*; E coli growth-1: 0.049*; Tat transport: 36; E coli growth-2: 97*; AddAB conf: 101*; RecBCD counter: 100*; bact viab count: 101*; RecBCD conf: 99*; Ecoli viability: 100*; AddAB phage OD: 101*

Results for Cc1cc([N+](=O)[O-])nn1Cc1ccc(C(=O)N/N=C/c2ccc(O)cc2O)cc1 ?
phage Ecoli inh: 17*; AddAB inh: 19*; Tat transport: -2; E coli growth-2: 20*; AddAB conf: 23*; RecBCD counter: 19*; bact viab count: 13; RecBCD conf: 5; Ecoli viability: 7; AddAB phage OD: 10

Results for Cc1cc(NS(=O)(=O)c2ccc(N)cc2)no1 ?
phage Ecoli inh: 16*; AddAB inh: 12*; E coli growth-2: 10*; AddAB conf: 18*; RecBCD counter: 9.4*; bact viab count: 24; RecBCD conf: 8; Ecoli viability: 3; AddAB phage OD: 27*

Results for O=C(c1ccc([N+](=O)[O-])o1)N1CCc2ccccc21 ?
phage Ecoli inh: 21*; AddAB inh: 97*; E coli growth-1: 0.46*; Tat transport: 6; E coli growth-2: 94*; AddAB conf: 102*; RecBCD counter: 20*; bact viab count: 84*; RecBCD conf: 10; Ecoli viability: 13; AddAB phage OD: 98*

Results for CCOC(=O)C1C2COc3cc(OC)ccc3C2N2C(=O)CN(Cc3ccc(Cl)cc3)C(=O)[C@@]12C (some centres not stated) ?
E coli growth-1: 0.65

How did CCn1cc(C(=O)NCc2cccnc2)c(=O)c2cc(F)c(N3CCN(C(=O)c4ccco4)CC3)cc21 do in these assays?
phage Ecoli inh: 21*; AddAB inh: 95*; E coli growth-1: 0.051*; Tat transport: 10; E coli growth-2: 94*; AddAB conf: 98*; RecBCD counter: 10*; bact viab count: 99*; RecBCD conf: 13*; Ecoli viability: 14; AddAB phage OD: 103*

What do the screens show for `CC(C)(C)C1CCC(=O)N(C(CN=[N+]=[N-])Cc2ccccc2)CC1` (configuration not stated)?
E coli growth-1: 0.71

How did O=C1C2C(C(=O)N1/N=C/c1ccc([N+](=O)[O-])o1)C1C=CC2C12CC2 (configuration not stated) do in these assays?
phage Ecoli inh: 1; AddAB inh: 6; Tat transport: -7; E coli growth-2: 3

Results for CC[C@H]1OC(=O)[C@H](C)[C@@H](O[C@H]2C[C@@](C)(OC)[C@@H](O)[C@H](C)O2)[C@H](C)[C@@H](O[C@@H]2O[C@H](C)C[C@H](N(C)C)[C@H]2O)[C@](C)(O)C[C@@H](C)CN(C)[C@H](C)[C@@H](O)[C@]1(C)O ?
phage Ecoli inh: 101*; AddAB inh: 100*; Tat transport: 121*; E coli growth-2: 101*; AddAB conf: 99*; RecBCD counter: 101*; bact viab count: 102*; RecBCD conf: 103*; Ecoli viability: 104*; AddAB phage OD: 104*

Assay outcomes as filed in PubChem.
